Test systems include NCI-H23 lung; NCI-H226 lung; NCI-H322M lung; HOP-62 NSCLC; NCI-H460 lung; HOP-92 NSCLC; NCI-H522 lung; A549/ATCC NSCLC; 786-0 renal; COLO 205 colon; DU-145 prostate; K-562 leukemia; MALME-3M melanoma; MDA-MB-231 breast; SF-268 CNS; SF-295 CNS; SF-539 CNS; UACC-257 melanoma; M14 melanoma.
Holding throughout (experiment): NCI-60 one-dose screen, 48 h (100 = growth as untreated, 0 = no growth, -100 = all killed)
What all share (settings): 10 µM unless noted

Growth data for eight compounds are collected here from PubChem BioAssay (NCI).

The panel holds about 83,000 compounds, 20% with a hit somewhere; the sample as a whole holds those more often.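 Single-dose data. Exposure time 48 hours. Values below 10 considered active.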 A number with no mark means an inactive call. Activity calls are given as the source filed them.

As for `O=C(CN1CCOCC1)Nc1ccc2ncnc(Nc3ccc(Oc4cccc(C(F)(F)F)c4)c(Cl)c3)c2c1`, the growth was 68.8% with NCI-H23 lung; 75% with NCI-H226 lung; 16.6% in the assay with NCI-H322M lung; 73.9% in the assay with HOP-62 NSCLC; 64.1% in the assay on NCI-H460 lung; 53% in the assay with HOP-92 NSCLC. The growth was 26% in the assay on NCI-H522 lung; 51.2% with A549/ATCC NSCLC; 65.3% in the assay on 786-0 renal; 76.9% in the assay on COLO 205 colon; 40.8% in the assay on DU-145 prostate; 35% in the assay on K-562 leukemia. Moreover, the growth was 73.4% in the assay on MALME-3M melanoma; 60.1% with MDA-MB-231 breast; 59.6% with SF-268 CNS; 63.5% in the assay with SF-295 CNS; 78.8% with SF-539 CNS; 83.3% in the assay with UACC-257 melanoma. Moreover, the growth with M14 melanoma is 64%.

With `O=C(CN1CCOCC1)Nc1ccc2ncnc(Nc3ccc(OCc4cccc(F)c4)c(Cl)c3)c2c1`, the growth in the assay with NCI-H23 lung was 89.6%; in the assay on NCI-H226 lung, 85.1%; with NCI-H322M lung, 20.9%; in the assay with HOP-62 NSCLC it was 84.5%; in the assay with NCI-H460 lung, 67.5%; with HOP-92 NSCLC, 60%. The growth in the assay on NCI-H522 lung was 25.2%; in the assay with A549/ATCC NSCLC it was 49.9%; in the assay with 786-0 renal, 66.2%; with COLO 205 colon, 66.7%; in the assay on DU-145 prostate, 50.5%; in the assay on K-562 leukemia it was 43.9%. The growth in the assay on MALME-3M melanoma is 83.7%; in the assay with MDA-MB-231 breast, 71%; with SF-268 CNS, 68.7%; with SF-295 CNS, 73.9%; in the assay on SF-539 CNS, 75.3%; in the assay on UACC-257 melanoma, 87.9%. The growth with M14 melanoma was 68.5%.

Consider `O=C(Nc1ccc2ncnc(Nc3ccc(Oc4cccc(F)c4)c(Cl)c3)c2c1)c1ccc(CNCCO)cc1`, for which the growth was 73.7% in the assay on NCI-H23 lung; 91.6% with NCI-H226 lung; 39.9% with NCI-H322M lung; 54.7% in the assay with HOP-62 NSCLC; -61.4% (active) with NCI-H460 lung; 62.5% in the assay on HOP-92 NSCLC. The growth was 26.9% with NCI-H522 lung; 48.6% in the assay on A549/ATCC NSCLC; -4.01% (active) in the assay on 786-0 renal; -54.5% (active) in the assay with COLO 205 colon; 7.74% (active) in the assay on DU-145 prostate; -8.41% (active) in the assay with K-562 leukemia. In addition, the growth in the assay on MALME-3M melanoma was 2.04% (active); in the assay with MDA-MB-231 breast, -67.2% (active); with SF-268 CNS, 56%; in the assay on SF-295 CNS, 19.6%; in the assay on SF-539 CNS it was 33.9%; with UACC-257 melanoma it was 99.1%. In addition, in the assay with M14 melanoma, the growth is -45.9% (active).

In the case of `COc1ccc(-c2nc(SC)nc(N3CCOCC3)c2C#N)cc1`, the growth is 98.6% in the assay on NCI-H23 lung; 95.4% in the assay with NCI-H226 lung; 102% with NCI-H322M lung; 88.5% with HOP-62 NSCLC; 109% in the assay on NCI-H460 lung; 71.2% in the assay with HOP-92 NSCLC. The growth in the assay with NCI-H522 lung is 84%; in the assay on A549/ATCC NSCLC it was 95.2%; in the assay on 786-0 renal it was 76.8%; in the assay with COLO 205 colon it was 99%; with DU-145 prostate it was 106%; with K-562 leukemia, 97.5%. Also, the growth is 102% in the assay with MALME-3M melanoma; 92.2% in the assay with MDA-MB-231 breast; 92.4% with SF-268 CNS; 98.8% in the assay on SF-295 CNS; 86.5% with SF-539 CNS; 112% with UACC-257 melanoma. In the assay on M14 melanoma, the growth was 111%.

As to `c1ccc(N2N=C(c3cccc(Nc4ccncc4)c3)CC2c2ccc3c(c2)OCO3)cc1` (configuration not stated), the growth with NCI-H23 lung is 61.1%; in the assay on NCI-H226 lung, 77.7%; with NCI-H322M lung it was 42.7%; with HOP-62 NSCLC, 23.5%; with NCI-H460 lung it was -48.5% (active); with HOP-92 NSCLC, 25.6%. Further, the growth is 17.9% with NCI-H522 lung; 21.1% in the assay on A549/ATCC NSCLC; 81% in the assay on 786-0 renal; -53% (active) in the assay with COLO 205 colon; 16.4% in the assay on DU-145 prostate; 4.94% (active) with K-562 leukemia. Moreover, the growth with MALME-3M melanoma was -22.6% (active); in the assay on MDA-MB-231 breast, 37.7%; in the assay with SF-268 CNS, 29.9%; in the assay on SF-295 CNS, -17.1% (active); with SF-539 CNS it was 9.86% (active); in the assay on UACC-257 melanoma it was 27.2%. The growth with M14 melanoma is 93.1%.

Consider `Cc1[nH]n(C(=O)c2ccncc2)c(=O)c1N=Nc1ccc(F)c(Cl)c1`, for which the growth in the assay on NCI-H23 lung was 92.1%; in the assay on NCI-H226 lung, 91.9%; in the assay with NCI-H322M lung it was 110%; in the assay with HOP-62 NSCLC, 95.8%; in the assay on NCI-H460 lung it was 109%; with HOP-92 NSCLC it was 89.7%. Besides, the growth in the assay on NCI-H522 lung is 103%; in the assay on A549/ATCC NSCLC, 107%; in the assay on 786-0 renal it was 92.9%; with COLO 205 colon, 126%; with DU-145 prostate it was 139%; with K-562 leukemia, 21.4%. The growth was 104% with MALME-3M melanoma; 100% in the assay on MDA-MB-231 breast; 94.2% in the assay on SF-268 CNS; 91.1% with SF-295 CNS; 97% with SF-539 CNS; 11.7% in the assay with UACC-257 melanoma. Moreover, the growth with M14 melanoma was 99.8%.

With `O=C1Nc2c(ccc(Cl)c2Cl)/C1=C/c1ccc([N+](=O)[O-])cc1`, the growth in the assay on NCI-H23 lung is 91.3%; with NCI-H226 lung, 159%; in the assay on NCI-H322M lung it was 84.9%; in the assay with HOP-62 NSCLC it was 90.6%; in the assay on NCI-H460 lung it was 107%; in the assay with HOP-92 NSCLC, 95.5%. Moreover, the growth was 88.7% in the assay with NCI-H522 lung; 29.2% with A549/ATCC NSCLC; 59.7% in the assay with 786-0 renal; 114% with COLO 205 colon; 108% with DU-145 prostate; 89.5% with K-562 leukemia. In addition, the growth is 84.4% with MALME-3M melanoma; 94.2% in the assay with MDA-MB-231 breast; 93.3% with SF-268 CNS; 76.7% in the assay on SF-295 CNS; 95.4% with SF-539 CNS; 72% in the assay with UACC-257 melanoma. The growth with M14 melanoma is 104%.

Turning to `CC[C@H](C)[C@@H]1NC(=O)[C@H](Cc2ccc(O)cc2)N(C)C(=O)[C@H](Cc2ccccc2)NC(=O)CN(C)C(=O)[C@@H]2CCCN2C(=O)[C@@H](Cc2ccccc2)N(C)C(=O)[C@H](CC(C)C)NC1=O`, the growth is -15.1% (active) with NCI-H23 lung; -8.47% (active) with NCI-H226 lung; -20.2% (active) with NCI-H322M lung; 0.573% (active) in the assay with HOP-62 NSCLC; -26.5% (active) with NCI-H460 lung; -3.08% (active) in the assay with HOP-92 NSCLC. The growth was 0.571% (active) with NCI-H522 lung; 2.11% (active) in the assay on A549/ATCC NSCLC; 10.6% with 786-0 renal; -25.1% (active) with COLO 205 colon; 0.387% (active) in the assay with DU-145 prostate; 6.28% (active) with K-562 leukemia. The growth is -25.5% (active) with MALME-3M melanoma; -12.6% (active) in the assay with MDA-MB-231 breast; -5.16% (active) in the assay with SF-268 CNS; -23.5% (active) with SF-295 CNS; -24.8% (active) in the assay with SF-539 CNS; -0.97% (active) with UACC-257 melanoma. For the same compound, the growth in the assay with M14 melanoma was -69.4% (active).
